Reference: the supplement of paper PMC11732987, “Enantioselective OTUD7B fragment discovery through chemoproteomics screening and high-throughput optimisation” (Communications Chemistry, 2025)

Columns and labels:
Assay in all cases: log2 ratio of Biotin-Ahx-Ub-VS probe labelling (fragment/DMSO); higher = less target engagement (more negative = stronger competition), active = hit call of the paper (q ≤ 0.05, log2 ratio ≤ -1)
Settings in all cases: compound concentration: 200 uM; treatment time: 3 h
ALG13 = target: T1, ALG13 (UniProt Q9NP73)
T1 sequence (whole entry): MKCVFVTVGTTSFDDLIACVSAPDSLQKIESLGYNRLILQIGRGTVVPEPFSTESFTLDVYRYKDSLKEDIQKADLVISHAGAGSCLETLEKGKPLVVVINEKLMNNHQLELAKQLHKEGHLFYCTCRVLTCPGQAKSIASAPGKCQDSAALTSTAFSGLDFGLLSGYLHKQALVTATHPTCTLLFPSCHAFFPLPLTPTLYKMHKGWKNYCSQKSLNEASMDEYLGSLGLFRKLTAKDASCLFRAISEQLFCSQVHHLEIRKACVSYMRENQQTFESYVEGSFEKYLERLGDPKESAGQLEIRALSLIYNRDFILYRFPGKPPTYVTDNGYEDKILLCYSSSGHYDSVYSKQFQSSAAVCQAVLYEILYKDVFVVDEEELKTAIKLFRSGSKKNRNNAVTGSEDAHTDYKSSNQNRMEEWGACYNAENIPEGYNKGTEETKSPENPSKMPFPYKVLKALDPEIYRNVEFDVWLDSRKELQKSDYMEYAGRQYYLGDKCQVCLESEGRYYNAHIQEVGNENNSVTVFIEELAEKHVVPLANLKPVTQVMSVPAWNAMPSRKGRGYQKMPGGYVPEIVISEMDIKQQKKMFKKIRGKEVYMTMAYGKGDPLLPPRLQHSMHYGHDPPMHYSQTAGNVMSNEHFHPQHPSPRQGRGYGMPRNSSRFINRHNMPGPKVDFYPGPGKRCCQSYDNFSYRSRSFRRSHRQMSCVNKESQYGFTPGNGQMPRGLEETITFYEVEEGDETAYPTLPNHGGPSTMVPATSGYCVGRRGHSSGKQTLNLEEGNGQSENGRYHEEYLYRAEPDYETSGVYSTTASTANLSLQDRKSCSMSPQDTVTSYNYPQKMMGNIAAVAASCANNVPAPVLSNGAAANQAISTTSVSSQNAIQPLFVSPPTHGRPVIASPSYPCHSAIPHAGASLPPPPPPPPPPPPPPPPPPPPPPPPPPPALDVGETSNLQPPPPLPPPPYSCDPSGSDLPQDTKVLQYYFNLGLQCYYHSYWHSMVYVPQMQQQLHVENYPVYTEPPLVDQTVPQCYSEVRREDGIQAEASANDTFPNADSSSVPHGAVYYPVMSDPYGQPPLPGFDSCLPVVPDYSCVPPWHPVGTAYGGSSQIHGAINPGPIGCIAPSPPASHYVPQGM
Summary of the method: (§1)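 HEK293T lysate (495 µg per sample, in Tris/CHAPS/IGEPAL buffer with protease inhibitors) was exposed in triplicate for 3 h to fragment at 200 µM or to vehicle, then to Biotin-Ahx-Ub-VS at 0.5 µM final for 1 h. Labelled DUBs were enriched on NeutrAvidin, digested with LysC and trypsin, and analysed by diaPASEF LC-MS/MS. Spectronaut label-free quantities were normalised to the global median, and values are average log2 ratios of fragment over vehicle from an unpaired t-test. Only proteins with ≥2 unique peptides were used.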

ATXN3 = ATXN3 (UniProt P54252)
Sequence of ATXN3 (P54252 whole entry): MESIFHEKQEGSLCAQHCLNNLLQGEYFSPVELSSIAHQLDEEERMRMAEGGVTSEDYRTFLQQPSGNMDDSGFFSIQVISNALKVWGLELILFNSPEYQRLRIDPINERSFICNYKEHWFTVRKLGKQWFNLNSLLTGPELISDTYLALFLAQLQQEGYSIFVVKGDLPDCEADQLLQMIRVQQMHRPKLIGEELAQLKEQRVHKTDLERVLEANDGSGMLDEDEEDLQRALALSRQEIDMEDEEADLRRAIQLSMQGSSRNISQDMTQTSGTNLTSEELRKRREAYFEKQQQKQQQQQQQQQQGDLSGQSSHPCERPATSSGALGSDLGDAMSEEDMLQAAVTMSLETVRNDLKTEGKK
Summary of the method: as §1

BAP1 = target: T2, BAP1 (UniProt Q92560)
T2 sequence (whole entry): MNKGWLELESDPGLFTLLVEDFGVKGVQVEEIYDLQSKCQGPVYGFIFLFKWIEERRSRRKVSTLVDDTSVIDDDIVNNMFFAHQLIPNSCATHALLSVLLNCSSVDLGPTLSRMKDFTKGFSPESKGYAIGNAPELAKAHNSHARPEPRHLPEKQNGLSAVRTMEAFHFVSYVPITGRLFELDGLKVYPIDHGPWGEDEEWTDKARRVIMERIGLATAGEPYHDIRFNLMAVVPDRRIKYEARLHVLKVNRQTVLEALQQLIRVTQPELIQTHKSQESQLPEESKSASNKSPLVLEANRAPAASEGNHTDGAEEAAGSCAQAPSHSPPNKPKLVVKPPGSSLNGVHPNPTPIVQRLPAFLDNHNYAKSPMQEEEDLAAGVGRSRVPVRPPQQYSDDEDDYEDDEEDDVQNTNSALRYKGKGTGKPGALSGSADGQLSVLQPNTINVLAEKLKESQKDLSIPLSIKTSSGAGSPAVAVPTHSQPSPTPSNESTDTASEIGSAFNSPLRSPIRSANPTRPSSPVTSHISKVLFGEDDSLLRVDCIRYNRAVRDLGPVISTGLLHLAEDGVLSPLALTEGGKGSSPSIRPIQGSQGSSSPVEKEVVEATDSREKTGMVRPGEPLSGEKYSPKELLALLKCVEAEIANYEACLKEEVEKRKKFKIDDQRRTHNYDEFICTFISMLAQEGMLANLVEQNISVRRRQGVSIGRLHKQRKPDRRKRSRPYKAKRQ
Summary of the method: as §1

EIF3F = EIF3F (UniProt O00303)
Sequence of EIF3F (O00303 whole entry): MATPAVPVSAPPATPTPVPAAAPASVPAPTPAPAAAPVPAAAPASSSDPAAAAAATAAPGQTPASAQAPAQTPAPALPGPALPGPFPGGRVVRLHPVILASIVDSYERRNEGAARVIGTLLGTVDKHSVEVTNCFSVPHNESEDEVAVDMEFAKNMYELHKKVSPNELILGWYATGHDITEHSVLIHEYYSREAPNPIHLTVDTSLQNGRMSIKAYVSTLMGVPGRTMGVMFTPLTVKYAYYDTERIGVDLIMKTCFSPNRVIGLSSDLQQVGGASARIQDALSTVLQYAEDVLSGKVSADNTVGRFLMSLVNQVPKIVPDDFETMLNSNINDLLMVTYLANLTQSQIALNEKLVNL
Summary of the method: as §1

EIF3H = EIF3H (UniProt O15372)
Sequence of EIF3H (O15372 whole entry): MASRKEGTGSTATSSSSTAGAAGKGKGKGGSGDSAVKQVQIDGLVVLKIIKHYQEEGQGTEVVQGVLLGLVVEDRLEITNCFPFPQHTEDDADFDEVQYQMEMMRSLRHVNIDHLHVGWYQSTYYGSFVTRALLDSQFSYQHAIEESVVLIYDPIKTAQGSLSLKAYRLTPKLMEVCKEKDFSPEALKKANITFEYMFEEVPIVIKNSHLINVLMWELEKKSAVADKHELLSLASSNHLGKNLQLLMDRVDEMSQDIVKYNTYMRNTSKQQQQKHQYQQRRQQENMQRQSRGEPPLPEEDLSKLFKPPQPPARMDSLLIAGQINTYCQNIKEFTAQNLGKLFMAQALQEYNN
Summary of the method: as §1

FAM105A = target: T3, FAM105A (UniProt Q9NUU6)
T3 sequence (whole entry): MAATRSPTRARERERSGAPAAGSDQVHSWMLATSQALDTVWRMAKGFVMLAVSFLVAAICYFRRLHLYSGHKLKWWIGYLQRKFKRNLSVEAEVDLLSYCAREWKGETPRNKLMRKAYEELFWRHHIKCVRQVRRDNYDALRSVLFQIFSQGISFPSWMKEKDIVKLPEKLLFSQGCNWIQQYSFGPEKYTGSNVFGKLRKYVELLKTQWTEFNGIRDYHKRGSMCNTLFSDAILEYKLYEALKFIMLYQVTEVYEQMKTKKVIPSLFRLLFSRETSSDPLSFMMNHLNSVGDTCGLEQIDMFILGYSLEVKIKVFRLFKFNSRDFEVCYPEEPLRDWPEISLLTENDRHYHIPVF
Summary of the method: as §1

OTUB1 = OTUB1 (UniProt Q96FW1)
Sequence of OTUB1 (Q96FW1 whole entry): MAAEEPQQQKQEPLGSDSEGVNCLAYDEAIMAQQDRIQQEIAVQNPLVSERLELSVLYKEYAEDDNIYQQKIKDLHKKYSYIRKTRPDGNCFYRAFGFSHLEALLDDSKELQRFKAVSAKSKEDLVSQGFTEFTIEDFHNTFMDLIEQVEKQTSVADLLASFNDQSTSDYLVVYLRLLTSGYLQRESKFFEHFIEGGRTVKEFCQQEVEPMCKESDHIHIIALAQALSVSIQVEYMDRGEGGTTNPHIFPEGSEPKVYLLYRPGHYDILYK
Summary of the method: as §1

OTUD4 = target: T4, OTUD4 (UniProt Q01804)
T4 sequence (whole entry): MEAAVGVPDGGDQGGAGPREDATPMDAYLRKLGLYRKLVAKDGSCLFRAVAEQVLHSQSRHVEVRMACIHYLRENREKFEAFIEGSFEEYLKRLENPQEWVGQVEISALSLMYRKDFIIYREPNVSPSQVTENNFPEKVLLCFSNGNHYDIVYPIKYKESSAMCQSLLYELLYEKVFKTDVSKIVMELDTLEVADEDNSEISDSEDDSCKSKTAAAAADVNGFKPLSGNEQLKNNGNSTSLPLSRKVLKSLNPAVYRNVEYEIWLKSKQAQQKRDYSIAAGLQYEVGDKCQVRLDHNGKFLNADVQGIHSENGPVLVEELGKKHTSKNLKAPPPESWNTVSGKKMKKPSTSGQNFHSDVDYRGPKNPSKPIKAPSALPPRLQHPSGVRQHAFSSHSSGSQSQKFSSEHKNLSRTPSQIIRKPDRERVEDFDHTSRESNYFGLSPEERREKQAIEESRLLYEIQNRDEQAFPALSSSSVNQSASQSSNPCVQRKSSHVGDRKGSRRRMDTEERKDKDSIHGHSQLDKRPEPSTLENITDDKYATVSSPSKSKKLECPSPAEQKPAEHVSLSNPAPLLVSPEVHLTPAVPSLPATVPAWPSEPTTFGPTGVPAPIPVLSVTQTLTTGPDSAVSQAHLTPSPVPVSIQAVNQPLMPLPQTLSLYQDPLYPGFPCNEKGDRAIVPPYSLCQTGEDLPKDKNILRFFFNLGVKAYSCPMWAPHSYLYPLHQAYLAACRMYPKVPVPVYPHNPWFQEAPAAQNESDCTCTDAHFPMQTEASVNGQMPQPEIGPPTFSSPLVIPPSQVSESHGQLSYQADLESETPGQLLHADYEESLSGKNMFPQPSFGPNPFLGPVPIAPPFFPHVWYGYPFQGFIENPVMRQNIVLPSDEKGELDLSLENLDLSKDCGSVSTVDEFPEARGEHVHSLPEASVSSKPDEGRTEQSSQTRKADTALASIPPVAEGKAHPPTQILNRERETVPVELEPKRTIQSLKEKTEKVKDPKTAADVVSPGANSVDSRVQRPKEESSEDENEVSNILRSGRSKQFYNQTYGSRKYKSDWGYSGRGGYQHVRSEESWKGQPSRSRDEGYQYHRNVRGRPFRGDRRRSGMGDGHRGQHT
Summary of the method: as §1

OTUD5 = target: T5, OTUD5 (UniProt Q96G74)
T5 sequence (whole entry): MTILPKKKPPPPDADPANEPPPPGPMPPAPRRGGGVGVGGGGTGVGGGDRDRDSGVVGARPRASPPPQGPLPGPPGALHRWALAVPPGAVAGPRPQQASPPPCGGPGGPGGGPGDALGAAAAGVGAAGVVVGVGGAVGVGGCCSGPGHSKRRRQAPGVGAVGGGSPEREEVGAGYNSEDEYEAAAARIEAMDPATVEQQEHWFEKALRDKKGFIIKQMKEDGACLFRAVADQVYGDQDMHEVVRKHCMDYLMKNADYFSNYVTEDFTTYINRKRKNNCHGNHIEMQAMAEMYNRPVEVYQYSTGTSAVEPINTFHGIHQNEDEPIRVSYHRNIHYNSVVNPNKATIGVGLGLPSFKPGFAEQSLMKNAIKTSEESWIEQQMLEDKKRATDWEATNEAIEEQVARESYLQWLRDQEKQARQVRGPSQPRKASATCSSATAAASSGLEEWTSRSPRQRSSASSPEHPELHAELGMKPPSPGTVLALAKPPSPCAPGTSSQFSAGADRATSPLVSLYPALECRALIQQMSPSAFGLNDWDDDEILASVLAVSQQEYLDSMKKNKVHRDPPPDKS
Summary of the method: as §1

Measured: log2 ratio of Biotin-Ahx-Ub-VS probe labelling

O=C(O)C1Cc2ccccc2CN1C(=O)CCl (centres undefined)
inactive: ALG13 0.144 | ATXN3 -0.269 | BAP1 -0.657 | EIF3F -0.182 | EIF3H -0.0826 | FAM105A 0.395 | OTUB1 -0.323 | OTUD4 -0.404 | OTUD5 -0.562
